# SARS PLP yeast = blocks SARS-CoV papain-like protease in a yeast assay; S. cerevisiae expressing SARS-CoV PLpro, growth rescue; Potency, µM (series often up to 32.9 µM), hits mostly activators; hit rate 0.19% among 330,000; AID 485353; calls by dose curve; also: nearly all actives have a fitted effect of over 55% in size
# Sm TGR block = inhibitors of Schistosoma mansoni thioredoxin glutathione reductase; Q962Y6; purified TGR, DTNB reduction, TNB absorbance 405 nm; Potency, µM (titrated, usually from 114 µM), usual class: inhibitors; hit rate 3% among 360,000; AID 485364; also: nearly all actives have a fitted effect of over 60% in size
#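 TGR 20 nM + NADPH 100 uM (dispensed conc.), cpd preinc 15 min RT; start with NADPH (500 uM addition) then DTNB (15 mM addition). Kinetic TNB absorbance, 405 nm filter. Four-parameter Hill fit across titration.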
# Pf growth 96h = P. falciparum growth inhibition at 96 hour, primary screen for plastid delayed-death inhibitors; P. falciparum luciferase reporter growth, 96 h; Potency, µM (series often up to 28.7 µM), usual class: inhibitors; hit rate 6.9% among 320,000
#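 Erythrocytes infected with luciferase-expressing P. falciparum were dispensed at 2% hematocrit and 0.05% parasitemia (final), then incubated with compounds 96 hours at 37 C in 5% CO2. Luminescence after detection reagent addition reported growth.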
# Pf growth 48h = P. falciparum growth inhibition at 48 hours (one generation) | P. falciparum luciferase growth in erythrocytes, 48 h | Potency, µM (highest dose often 28.7 µM), most hits filed as inhibitors | hit rate 5.9% among 310,000 | AID 504832
#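 Luminescence readout; reporter = integrated firefly luciferase in P. falciparum. RBC culture at 2% hematocrit, 0.1% parasitemia final, 37 C/5% CO2; decreased signal taken as growth inhibition.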
# Numbers stand for hits; 0 = inactive; ? = inconclusive; - = not tested or not shown. An excerpt weighted towards active compounds, which were near 12% of everything screened. Unless noted, calls follow the shape of the dose curve; as a rule, active = well fitted curve in the direction sought with a large enough effect; inconclusive = small, poorly fitted or top-dose-only effect, or another doubt; inactive = no such curve, though single readings can be large; an effect the other way counts as inactive or inconclusive.
SMILES,SARS PLP yeast,Sm TGR block,Pf growth 96h,Pf growth 48h
COc1ccccc1NS(=O)(=O)c1ccc(/C=C/C(=O)O)cc1,0,0,0,0
Cc1ccccc1NC(=O)Cc1nc(COC(=O)c2ccc(S(C)(=O)=O)c([N+](=O)[O-])c2)cs1,0,2.8µM,?,?
CCCN1C(=O)c2ccccc2NC1c1ccc(Cl)cc1 (stereo not drawn),0,0,0,13.1µM
Cc1nnc(SC(C)C(=O)Nc2ccc(Cl)cc2Cl)[nH]c1=O (stereo not drawn),0,-,-,-
COc1ccc(C2/C=C\CN(S(=O)(=O)c3ccc(-c4ccccc4)cc3)CC(=O)N2Cc2ccc(F)cc2)cc1 (stereo not drawn),0,0,4.7µM,12µM
CC1(C)OC[C@@H]2O[C@@]3(C(=O)O)OC(C)(C)O[C@@H]3[C@@H]2O1,-,-,0,0
O=C(Nc1ccc(N2CCN(C(=O)c3cccs3)CC2)cc1)c1ccc([N+](=O)[O-])o1,0,?,9.28µM,?
Cc1[nH]c2ccccc2c1C(=O)C(=O)NCCC1=CCCCC1,0,0,?,2.94µM
CC(=O)N1CCOc2cc(S(=O)(=O)Nc3cccc(C(F)(F)F)c3)c(Cl)cc21,0,0,?,13µM
Cc1ccnc2c1ccc1cccnc12,0,?,0.83µM,1.2µM
CSc1ccc(S(=O)(=O)NCC(=O)OCC(=O)NCc2cccs2)cc1[N+](=O)[O-],0,0,0,0
CCOC(=O)c1ccc(NC(=O)CCc2nc(-c3ccccc3)no2)cc1,0,0,13µM,0
COc1ccc(/C=C/C(=O)Nc2ccccc2C(N)=O)cc1S(=O)(=O)N1CCOCC1,0,0,4.1µM,?
CN(C(=O)COC(=O)C1(C)CC1(Cl)Cl)c1c(N)n(Cc2ccccc2)c(=O)[nH]c1=O (stereo not drawn),0,0,0,0
CN(C)c1cccc(C(=O)OCC(=O)N(C)c2ccccc2)c1,0,0,0,0
O=C(NO)c1ccc(OC(F)F)cc1,0,0,?,10.4µM
COc1cc(C(=O)OCc2csc(CC(=O)Nc3ccccc3C)n2)ccc1OCC(C)C,0,0,9.3µM,13µM
COc1ccccc1N1CCN(C2CCCN(Cc3cc(F)cc(F)c3)C2)CC1 (stereo not drawn),0,0,?,?
CSc1ncc(C(=O)NCc2cccc(Br)c2)c(-c2ccccc2)n1,-,0,-,-
COc1cccc(-c2nnn(CC(=O)NC3CCCC3)n2)c1OC,0,0,9.3µM,0
COc1ccc(-c2csc(NC(=O)c3ccc(S(=O)(=O)N4CCc5ccccc5C4)cc3)n2)c(OC)c1,0,0,?,0
COC(=O)C1=C(c2cccc(OCc3ccccc3)c2)C[C@@H]2CC[C@H]1N2C(=O)NCc1ccc(F)cc1,0,0,9.3µM,12µM
COc1cc2cc(CN(CCc3ccccc3C)C(=S)NCCCN(C)C)c(=O)[nH]c2cc1OC,0,0,?,13.1µM
O=C(CC1(CC2=NS(=O)(=O)c3ccccc3N2)CCCC1)NCCc1ccccc1,0,0,0,?
CCN(CC)C(=O)CSc1nc2c(sc(=S)n2-c2ccc(C)cc2C)c(=O)[nH]1,0,0,?,?
SMILES,SARS PLP yeast,Sm TGR block,Pf growth 96h,Pf growth 48h
COc1cc(OC)cc(C(=O)NNC(=O)c2ccc(S(=O)(=O)N(C)c3ccccc3OC)cc2)c1,0,0,0.083µM,0
Cc1onc(-c2ccccc2Cl)c1C(=O)N1CCN(c2ncccn2)CC1,0,0,0,0
CC(C)=CCC[C@](C)(OC1OC(COC2OCC(O)C(O)C2O)C(O)C(O)C1O)C1CC[C@]2(C)C1C(O)CC1[C@@]3(C)CCC(O[C@@H]4O[C@H](CO)C(O)C(O)C4O[C@@H]4OC(CO)C(O)C(O)C4O)C(C)(C)C3CC[C@]12C (stereo partly drawn),0,-,-,-
Cc1cc(C)cc(-n2c(SCC(=O)N3CCC(C)CC3)nc3c([nH]c4ccccc43)c2=O)c1,-,0,-,-
CCn1ccc2cc(S(=O)(=O)N3CCCN(C(=O)NCC(C)C)CC3)ccc21,-,0,-,-
Cc1oc(-c2ccccc2Cl)nc1CN1CCCC1c1ccc(F)cc1 (stereo not drawn),0,0,6.57µM,?
CC(c1ccccc1)[n+]1ccccc1 (stereo not drawn),0,0,11.7µM,9.28µM
COc1cc2nc(N(C)C)nc(N)c2cc1OC,0,0,0,?
CCCNc1c(NC(=O)c2ccc3c(c2)OCO3)c(=O)oc2ccccc12,0,0,0,0
Nc1nc(NCCc2ccccc2)nc(NCc2ccccc2)c1[N+](=O)[O-],0,0,?,9.3µM
CNC(=O)c1sc(N2N=C3/C(=C/c4ccccc4)CCCC3C2c2ccccc2)nc1C (stereo not drawn),0,0,3.3µM,?
COCCCNC(=O)CCc1nnc(Cc2ccc(-c3ccccc3)cc2)o1,0,0,?,0
Cc1ccc(-c2nn(CC(=O)NC3CCCCC3)c3c2cnc2ccc(F)cc23)cc1C,-,0,-,-
